GLP1R inv ag: qHTS of GLP-1 Receptor Inverse Agonists (Inhibition Mode) | Glucagon-like peptide 1 receptor (Homo sapiens), P43220 | HEK293 GLP-1R CRE-luciferase, luminescence, 24 h; GLP-1R form is constitutively active | Potency, µM (series often up to 38.3 µM), most hits filed as inhibitors | 1.6% of 410,000 active; note: nearly all actives have a fitted effect of over 55% in size
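Seeding at 200 cells/uL, 12 h culture, 24 hr compound treatment, then luciferase reagent and a luminescence read; cells are HEK293 stably expressing a constitutively active GLP-1R plus cAMP-responsive luciferase.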
D3 antag: qHTS of D3 Dopamine Receptor Antagonist: qHTS; max response, negative = inhibition, %; D(3) dopamine receptor (Homo sapiens), P35462; AID 652054, 2013; 2.5% of 360,000 active; D3R cells, DiscoveRx beta-arrestin luminescence, antagonist mode; active compounds read low; in the data active = max response below about -50%; inconclusive = no clear call, values can overlap the other calls
Target sequence (P35462 whole entry, looked up): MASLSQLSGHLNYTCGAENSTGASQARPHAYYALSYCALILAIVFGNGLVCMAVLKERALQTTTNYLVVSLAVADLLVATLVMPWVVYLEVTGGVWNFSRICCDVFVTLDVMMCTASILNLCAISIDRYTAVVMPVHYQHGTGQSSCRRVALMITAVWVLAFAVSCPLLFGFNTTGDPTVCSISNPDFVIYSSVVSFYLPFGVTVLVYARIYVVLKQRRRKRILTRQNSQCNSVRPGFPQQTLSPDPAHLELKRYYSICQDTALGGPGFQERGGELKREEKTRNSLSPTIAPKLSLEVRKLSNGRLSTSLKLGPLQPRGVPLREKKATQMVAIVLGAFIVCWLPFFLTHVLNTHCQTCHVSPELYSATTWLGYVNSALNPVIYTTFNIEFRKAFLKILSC
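Cells plated overnight at 1500 cells/well, then exposed to library compounds with dopamine controls for 90 minutes at 37 degrees C. DiscoveRx reagent added for 30–60 minutes at room temperature; luminescence read, quantitative HTS format.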
GLP-1R agonist: qHTS of GLP-1 Receptor Agonists; Glucagon-like peptide 1 receptor (Homo sapiens), P43220; HEK293 GLP-1R CRE-luciferase, luminescence, 4-6 h; cells express a hypersensitive GLP-1R form; Potency, µM (titrated, usually from 45.6 µM), usual class: activators; 0.007% of 380,000 active; AID 624172, 2012
ClpP mod: qHTS Assay for Activators of ClpP; ATP-dependent Clp protease proteolytic subunit (Bacillus subtilis (strain 168)), P80244; purified B. subtilis ClpP, FRET peptide cleavage, 20 min; Potency, µM (doses to about 57.5 µM); 1.9% of 340,000 active; AID 651965, 2013; active = well fitted falling curve with a large enough effect; inconclusive = small, poorly fitted or top-dose-only effect; inactive = no such curve, though single readings can be large or run the other way; note: the source files actives as falling curves though it sought activators and does not explain the sign; nearly all actives have a fitted effect of over 65% in size
Target sequence (P80244 whole entry, looked up): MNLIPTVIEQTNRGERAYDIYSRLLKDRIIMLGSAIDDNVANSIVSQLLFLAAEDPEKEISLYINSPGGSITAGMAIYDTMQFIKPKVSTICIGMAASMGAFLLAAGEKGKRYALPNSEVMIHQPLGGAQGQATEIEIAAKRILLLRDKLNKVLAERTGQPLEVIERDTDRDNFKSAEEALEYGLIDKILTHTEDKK
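ClpP 10 microg/mL final, pH 8 Tris/KCl buffer with BSA, glycerol, Tween-20; compound pinned in; FRET-FV substrate; RT 20 min; Ex320/Em430; ΔFRET vs ADEP 5.8 microM, DMSO, no enzyme.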
DRD3 agonist: qHTS of D3 Dopamine Receptor Agonist: qHTS; D3R DiscoveRx beta-arrestin cells, luminescence, 90 min; 0.58% of 410,000 active; max activation, %; in the data active = max activation above about 30%
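Agonist-mode cell screen: cells plated at 1500/well and incubated overnight at 37 °C, then exposed to library compounds for 90 min at 37 °C. Detection reagent was added for 30–60 min at room temperature, and luminescence was read.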
HEK293 tox: qHTS of GLP-1 Receptor Inverse Agonists: Cytotox Screen; 0.13% of 410,000 active; AID 624418, 2012; Potency, µM (top dose mostly 38.3 µM), actives largely listed as inhibitors; HEK293 cAMP-luciferase reporter cells, luminescence, 24 h;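 note: loss of luciferase light is scored as toxicity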
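Cells in DMEM/10% Nu serum/1% pen-strep, 1536-well format. Pre-incubated 12 h, dosed with 23 nL compound, incubated a further 24 h. Luciferase detection, 12 min at room temp, luminescence.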
Large screens that a line does not name were inactive. This is a sample that favours compounds with a hit; in the whole collection about 5.7% have one here. Unless noted, calls come from the whole dose curve; as a rule, active = well fitted curve in the direction sought with a large enough effect; inconclusive = small, poorly fitted or top-dose-only effect, or another doubt; inactive = no such curve, though single readings can be large; an effect the other way counts as inactive or inconclusive.

CCCCN(C)CCn1c(=S)[nH]c2ccc(N3CCOCC3)cc2c1=O	D3 antag -66
Cc1ccc(-c2cc(C(F)(F)F)c(C#N)c(SCCC#N)n2)o1	ClpP mod 4.47µM
CCN(c1ccc(OC)cc1)S(=O)(=O)c1ccc(-c2cc(C)no2)s1	GLP1R inv ag 7.94µM
Cc1ccc(C(=O)c2c3ccccc3[n+]([O-])n2[C@@H](C)C(N)=O)cc1	D3 antag -64
CC1CCCN(C(=O)CSc2nnc(-c3cccnc3)n2C2CCCCC2)C1 (stereo not given)	none
CCOC(=O)c1c(C)c2c(=O)[nH]cnc2n1-c1ccccc1	none
COC(=O)c1ccc(C(=O)OC)c(NC(=S)N2CCOCC2)c1	ClpP mod 32µM
Cc1ccc(Cn2cc(CN3CC(N4CCCC4)CS3(=O)=O)nn2)cc1 (stereo not given)	none
COc1ccc(C(c2nnnn2CCc2ccccc2)N2CCN(C)CC2)cc1OC (stereo not given)	none
Cc1ccc(S(=O)(=O)c2nnn3c2nc(Nc2ccc(C(C)C)cc2)c2sccc23)cc1C	none (no result: D3 antag, GLP-1R agonist)
Oc1c(Cl)cc(Cl)cc1/C=N/NC(=S)NC1CC2C=CC1C2 (stereo not given)	GLP1R inv ag inconclusive, D3 antag -85.4 (no result: ClpP mod)
COc1ccccc1N1CCN(C(=O)CSc2n[nH]c(-c3ccccc3Cl)n2)CC1	none (no result: D3 antag, GLP-1R agonist)
Nc1ccccc1SCc1csc(-c2ccc(Cl)cc2)n1	GLP1R inv ag 10µM
O=C(Cn1ccc(C(F)(F)F)n1)NNC(=O)c1cccnc1	none
COc1ccc(N2Cc3cccc(C(=O)Nc4ccc(Cl)cc4)c3C2=O)cc1	none (no result: D3 antag)
O=C1NC[C@H](Cc2ccc(O)cc2)N(C[C@@H]2CCCN2C[C@H](Cc2ccccc2)N2C[C@H](Cc3ccc(O)cc3)N(CC3CCCCCC3)C(=O)C2=O)C1=O	none
CCC(=O)c1ccc(OCC(O)CN2CCc3ccccc3C2)cc1 (stereo not given)	D3 antag -74.7
Cc1cc(C)c(NC(=O)C2CCCN(C(=O)c3cnn(-c4ccccc4)c3-n3cccc3)C2)c(C)c1 (stereo not given)	GLP1R inv ag inconclusive (no result: D3 antag, GLP-1R agonist)
COc1ccc2cc(CN(CCc3ccccc3)Cc3nnnn3CC3CCCO3)c(=O)[nH]c2c1 (stereo not given)	none
Cn1c(SCC(=O)Nc2nc3ccccc3s2)ncc(C(=O)Nc2ccc(Cl)cc2)c1=O	ClpP mod 22.4µM (no result: D3 antag, GLP-1R agonist)
CCn1cc(C(=O)NCc2ccccc2)c(=O)c2cc(F)c(N3CCN(C(=O)c4ccco4)CC3)cc21	ClpP mod 14µM
Cc1ccc(Cl)cc1N1CCN(C(=O)c2ccc(NC(=O)c3nsc4ccccc34)cc2)CC1	GLP1R inv ag inconclusive, ClpP mod inconclusive (no result: D3 antag, GLP-1R agonist)
Cc1ccccc1CN1CCN(CC2CC2)CC1CCO (stereo not given)	D3 antag -82
COc1cc(Cl)ccc1OC1(C)CCN(Cc2ccc3ccccc3c2)C1 (stereo not given)	GLP1R inv ag inconclusive, D3 antag -116
O=C(CCC(=O)Nc1ccc(Br)cc1)N/N=C/c1cc([N+](=O)[O-])ccc1O	D3 antag -59 (no result: ClpP mod)
Cc1cccc(C)c1NC(=O)COC(=O)c1ccc2c(c1)OCO2	none
Cc1ccc(N=C2C(=S)N(c3ccc(C)cc3)C(=N)N2/N=C/c2ccc(Cl)cc2)cc1	D3 antag -50.9
COc1ccccc1NC(=S)NC(=O)c1c(-c2ccccc2Cl)noc1C	GLP1R inv ag 3.98µM
CCc1ccc(NCc2cc3ccc(OC)cc3n(CC(=O)Nc3ccc(C)c(Cl)c3)c2=O)cc1	none (no result: D3 antag)
O=C(CNC(=S)NC(=O)c1ccc(Cl)cc1)c1ccccc1	ClpP mod 28.2µM
O=C(CCCSc1nnc(-c2cccs2)n1CC1CCCO1)c1ccccc1 (stereo not given)	GLP1R inv ag 7.9µM
CNc1c(Cl)cc(C=O)cc1Cl	none (no result: GLP1R inv ag, D3 antag, GLP-1R agonist, DRD3 agonist, HEK293 tox)
Cc1ccccc1Nc1nc(-c2ccccc2)c(C(=O)Nc2cccnc2)s1	GLP1R inv ag inconclusive
CCCC(=O)Nc1ccc2c(c1)nc(CN1CCCCC1)n2C	none
COC(=O)[C@H](C(C)C)N(Cc1ccccc1)S(=O)(=O)CCN1CCCC1	D3 antag -59.5
COc1ccc(Nc2nc3cc(Cl)c(Cl)cc3n3cnnc23)cc1Cl	none (no result: D3 antag, GLP-1R agonist)
Cc1cccc(C)c1NC(=O)C(=O)NCCCN1CCOCC1	none
Nc1nnc(CC(=O)N/N=C/c2cc([N+](=O)[O-])cc(Br)c2O)s1	D3 antag -109.3
COc1ccc(-c2noc(-c3ccc(Cl)cc3[N+](=O)[O-])n2)cc1OC	ClpP mod 28µM
NC(=O)CC[C@@H]1NC(=O)[C@@H]2CCCN2C(=O)c2cc([N+](=O)[O-])cc(I)c2NCCC[C@@H](C(N)=O)NC1=O	DRD3 agonist 44
Cn1cc(C(=O)N/N=C/c2ccc(Br)c([N+](=O)[O-])c2)c2ccccc21	D3 antag -67.1 (no result: ClpP mod)
COc1ccc(C(c2c(O)ccc3ccccc23)N2CCOCC2)c(OC)c1 (stereo not given)	GLP1R inv ag 10µM, D3 antag inconclusive, ClpP mod inconclusive, HEK293 tox inconclusive
CCc1cc2c3c(c(=O)oc2cc1OC)CCCC3	ClpP mod 35µM
Cc1cccc(C)c1NC(=O)c1cn(-c2ccccc2)nc1-c1ccccc1	none
CCN1CCN(c2ccc(NC(=O)c3ccc(Cl)c(S(=O)(=O)N4CCCC4)c3)cc2)CC1	GLP1R inv ag 3.55µM
Cc1ccc(C)c(N2CCN(C(=O)C3CCN(c4nc(C)cc(C)n4)CC3)CC2)c1	none
COc1ccc(C(=O)C(CN2CCCC2)c2ccccc2)cc1 (stereo not given)	GLP1R inv ag 5.6µM, D3 antag inconclusive, HEK293 tox inconclusive
O/N=C/c1cn(-c2ccccc2)nc1-c1cccnc1	none
Cc1cccc(NC(=O)CSc2nc3c(c(=O)[nH]2)CN(Cc2ccc4c(c2)OCO4)CC3)c1C	none (no result: D3 antag, GLP-1R agonist)
CC(=O)[C@]1(O)CCC2C3C=C(Cl)C4=CC(=O)C5CC5[C@@]4(C)C3CC[C@]21C (stereo not given in full)	none (no result: GLP1R inv ag, D3 antag, ClpP mod, DRD3 agonist, HEK293 tox)
Cc1ccc(OCCCNC2CCCC2)cc1	none
Cc1ccc(C)c(-n2nnc(C(=O)Nc3ccc(Br)cc3)c2C)c1	GLP1R inv ag inconclusive (no result: D3 antag, GLP-1R agonist)
CCCCC[C@H]1CN(Cc2ccccc2)C(=O)[C@@H]1CC(=O)NCc1ccccc1	GLP1R inv ag 10µM
COc1ccc(NC(=O)C(NS(=O)(=O)c2cccc3nsnc23)C(C)C)cc1 (stereo not given)	none (no result: D3 antag, GLP-1R agonist)

Screening results as filed in PubChem.
